From PubChem BioAssay
KB-V1 MDR tox = kills drug-selected multidrug resistant KB-V1 cells. KB-V1 MDR cells viability, CellTiter-Glo, 72 h. Potency, µM (highest dose often 46.1 µM), most hits filed as cytotoxic. 400,000 tested, 3.4% active. AID 1347076; further: nearly all actives have a fitted effect of over 60% in size
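Cells of the MDR subline KB-V1 are plated, dosed with compound at multiple concentrations, and incubated 72 h at 37 degrees C; CellTiter-Glo is then added and luminescence read after 10 min.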
TDP1 cell noCPT = qHTS for Inhibitors of human tyrosyl-DNA phosphodiesterase 1 (TDP1): qHTS in cells in absence of CPT; DT40 Tdp1-/- hTDP1 cells, no CPT, ATP luminescence, 48 h; Potency, µM (series often up to 46.2 µM), inactives show top-dose activity change, negative = growth inhibition, hits mostly inhibitors; 420,000 tested, 15% active; further: nearly all actives have a fitted effect of over 55% in size
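Cells were dispensed at 400 per well, compounds added by pin tool, plates incubated ≥48 hr at 37 °C, then CellTiter-Glo added for 30 min at room temperature before luminescence reading. Line: DT40 Tdp1-/- complemented with hTDP1; camptothecin omitted.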
TDP1 cell CPT = growth inhibition of DT40 Tdp1-/-;hTDP1 cells with camptothecin (screen for TDP1 inhibitors) | chicken DT40 Tdp1-/-;hTDP1 cells + 20 nM CPT, ATP luminescence, 48 h | Potency, µM (top dose mostly 46.2 µM), inactives show at the highest dose activity change, negative = growth inhibition, hits mostly inhibitors | 420,000 tested, 12% active | AID 686979; further: nearly all actives have a fitted effect of over 55% in size
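Chicken DT40 Tdp1-/- cells complemented with human TDP1, 400 cells/well, exposed to compounds plus 20 nM camptothecin for at least 48 h at 37 C; viability read as ATP content by CellTiter-Glo luminescence.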
HT1080NT lethal = kills 2HG-producing HT-1080-NT fibrosarcoma cells; HT-1080-NT fibrosarcoma viability, CellTiter-Glo ATP luminescence, 48 h; Potency, µM (series often up to 46.1 µM), without a hit: at the top dose activity, negative = less viability, most hits filed as cytotoxic; 360,000 tested, 1.6% active; AID 686970;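 further: NT is the 2HG producing partner of a matched IDH1 knockdown line; 0% = DMSO-treated cells and -100% = media-only wells without cells; nearly all actives have a fitted effect of over 55% in size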
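HT-1080-NT; 750 cells/well; 5% FBS RPMI; 48 h compound, 37 degrees C; CellTiter-Glo luminescence; curve fitting and curve-class assignment.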
HT1080 IDH1KD tx = HT-1080 IDH1 knockdown cell toxicity (counter line) | HT-1080 IDH1 knockdown viability, ATP luminescence, 48 h | Potency, µM (highest dose often 46.1 µM), inactives show at the highest dose activity, negative = toxicity, most hits filed as cytotoxic | 360,000 tested, 2% active | AID 686971;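 further: 0% = DMSO wells and -100% = cell-free medium wells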
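Knockdown cells (IDH1KD HT-1080) received compounds 2 h after plating at 750 cells/well and were kept 48 h at 37 °C in 5% FBS RPMI. A CellTiter-Glo luminescence read gave % activity for curve fitting.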
KB-3-1 tox = kills parental KB-3-1 adenocarcinoma cells | KB-3-1 viability, CellTiter-Glo ATP luminescence, 72 h | 400,000 tested, 1.4% active | Potency, µM (titrated, usually from 46.1 µM), hits mostly cytotoxic; further: nearly all actives have a fitted effect of over 60% in size
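Cytotoxicity measured as CellTiter-Glo luminescence after 72 h at 37 C. Compound titrations were pinned onto drug-naive KB-3-1 parental adenocarcinoma cells grown in DMEM with 10% FBS, and normalized data fitted to concentration-response curves.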
Starred values were filed as active, the others as inactive; i = inactive; ? = inconclusive; nt = no result shown; [ ] = dose if it differs, or a comment. Shown are actives, neighbours in structure and some others; about 19% of the full set was active somewhere. The call rests on the fitted dose curve; in most records, active means well fitted curve in the direction sought with a large enough effect; inconclusive means small, poorly fitted or top-dose-only effect, or another doubt; inactive means no such curve, though single readings can be large; an effect the other way counts as inactive or inconclusive. Unless noted, on the % scale 0 is the no-effect control and ±100 the full control effect; potency means the concentration at half of the fitted maximal effect.

SMILES | KB-V1 MDR tox | TDP1 cell noCPT | TDP1 cell CPT | HT1080NT lethal | HT1080 IDH1KD tx | KB-3-1 tox
Cn1cccc1C1CCCN1CC(=O)Nc1ccc(C(N)=O)cc1 (configuration not stated) | i | 10% | -10% | 0% | 6% | i
COc1ccc(NC(=O)C[C@H]2C(=O)N(c3ccc(Br)cc3)C[C@@H]2C)cc1 | ? | ? | ? | -20% | -2% | ?
Cc1ncoc1C(=O)NCc1nc(-c2cccc(NC(=O)c3ccccn3)c2)oc1C | nt | ? | -6%[9.04 µM] | nt | nt | nt
CCOC(=O)c1c(S(=O)(=O)NCC(=O)N2CCN(c3ccccc3)CC2)c(C)n(C)c1C | i | 5% | 7% | 3% | -3% | i
CCc1cccc(C)c1NC(=O)CSc1nc2c(c(=O)[nH]1)CCC2 | i | -17% | -22% | nt | nt | i
CCOc1ccc(-n2c(=S)sc3c(=O)n(-c4ccc(F)cc4)c(SCC(=O)O)nc32)cc1 | i | -1% | -16% | 8% | 0% | i
O=c1nc(-c2ccccc2)c2cc(Cl)ccc2[nH]1 | i | 1.3µM* | ? | -4% | 3% | i
CC(C)[C@H](NC(=O)c1ccc(Cl)cc1Cl)C(=O)OCc1nc2ccsc2c(=O)[nH]1 | ? | -29% | 0% | 3% | 16% | i
COc1ccc(CCNC(=O)COc2ccc3c(C)cc(=O)oc3c2)cc1OC | i | 13µM* | ? | ? | ? | i
COc1ccc(CNc2cc(-c3ccc(OC)cc3)nc3nncn23)cc1 | i | 16µM* | ? | nt | nt | i
O=C(Nc1cccnc1)c1ccc(N2CCCC2)c([N+](=O)[O-])c1 | ? | -29% | 3% | 11% | 5% | i
COc1ccc(NC(=O)N(Cc2cc3ccc(OC)cc3[nH]c2=O)CC2CCCO2)cc1 (configuration not stated) | ? | 13µM* | 18µM* | ? | ? | ?
COc1ccc(/C=N/Nc2cc(C)nc(NS(=O)(=O)c3ccc(C)cc3)n2)cc1 | i | ? | ? | ? | ? | i
Cc1ccc(CCNC(=O)c2ccc(CSCc3ccccc3Cl)o2)cc1 | i | ? | ? | nt | nt | i
O=C(CCn1nc(-c2ccccc2)ccc1=O)N1CCN(c2ccccn2)CC1 | ? | -29% | -14% | -8% | 0% | i
O=C(CCNc1ccc(F)c(Cl)c1)c1ccco1 | i | 6.5µM* | 3.7µM* | ? | ? | i
C=C[C@H](CC(C)C)N(Cc1ccccc1)S(=O)(=O)N(Cc1ccccc1)[C@H](C=C)CC(C)C | i | ? | ? | nt | nt | i
O=S(=O)(N1CCOCC1)N1CCN(c2ccc(F)cc2)CC1 | i | 4% | -24% | -6% | 9% | i
CC1(C(=O)Nc2cccc(NS(C)(=O)=O)c2)CCN1Cc1ccccc1OC(F)F (configuration not stated) | i | 16µM* | 23µM* | -19% | ? | i
O=C(Nc1nc(-c2ccc(Oc3ccccc3)cc2)cs1)C1=COCCO1 | 18µM* | 12µM* | ? | 2% | ? | ?
Cc1ccc(CS(=O)(=O)c2ncc(Cl)c(C(=O)Nc3nc4ccc(F)cc4s3)n2)cc1 | i | 2.6µM* | 5.2µM* | nt | nt | i
COc1ccc(OC)c(NC(=O)c2cc(-c3cc(C)cc(C)c3O)n[nH]2)c1 | ? | ? | ? | ? | ? | i
O=C(CN1C(=O)NC(CCc2ccccc2)C1=O)Nc1cccc(Br)c1 (configuration not stated) | i | 16µM* | ? | -10% | -8% | i
CC(=O)c1ccc(F)c(-c2cc(C)cc3c2OC(CNC(=O)C[C@@H]2C[C@@H](C)NC(=S)N2)C3)c1 (some centres not stated) | nt | -18% | -13%[9.04 µM] | nt | nt | nt
Cc1ccccc1-c1nc(CN2CCC(C(=O)NCCCN3CCOCC3)CC2)c(C)o1 | i | -6% | -28% | 10µM* | -19% | i
SMILES | KB-V1 MDR tox | TDP1 cell noCPT | TDP1 cell CPT | HT1080NT lethal | HT1080 IDH1KD tx | KB-3-1 tox
Cc1cc([N+](=O)[O-])nn1CCCC(=O)Nc1cc(Oc2ccc(F)cc2)cc([N+](=O)[O-])c1 | 5.8µM* | ? | ? | 12% | 15% | i
CC(C)N1CCC1(C)C(=O)Nc1ccc2cn[nH]c2c1 (configuration not stated) | i | -16% | ? | 16% | 1% | i
CCN1CCN(C(c2ccccn2)c2c(NC(=O)c3ccccc3)sc(C)c2C)CC1 (configuration not stated) | ? | 8.2µM* | 8.2µM* | -30% | -23% | ?
C=CCNC(=S)NNC(=O)c1cc(O)ccc1O | i | -13% | -21% | 25% | 12% | i
O=C(NCCc1cn2ccccc2n1)C1CCCCC1 | i | 8% | 8% | 15% | 8% | ?
CSc1nsc(SC)c1NC(=O)OCCc1ccccn1 | i | 2% | -9% | 0% | -1% | i
Cc1cccc(C)c1Cn1c(C)c(C(=O)NCCC#N)sc1=O | ? | -5% | -6% | 9% | 9% | i
Clc1ccc(Cn2ncc3c(N4CCCCC4)ncnc32)c(Cl)c1 | ? | 12µM* | 23µM* | 8% | 6% | i
COc1ccc(-c2nc3cc(C)ccc3cc2CN(C(=O)c2ccco2)C2CC2)cc1OC | nt | ? | -6%[9.04 µM] | nt | nt | nt
CN(Cc1ccccc1)c1ccc2cc(S(=O)(=O)N3CCCCC3)ccc2n1 | ? | 9.2µM* | 10µM* | nt | nt | i
CCOc1ccc(S(=O)(=O)Nc2cccc(C(=O)NCC(c3ccc(OC)cc3)N3CCOCC3)c2)cc1 (configuration not stated) | i | -30% | -27% | -1% | -4% | i
Cc1cscc1-c1cc2nc(NCCCN(C)C)n(C)c(=O)c2s1 | i | ? | 16µM* | ? | ? | i
COc1ccccc1/C=N/NC(=O)CSc1cc(C)nc2ccccc12 | i | 8.2µM* | 7.3µM* | ? | ? | ?
CCN1CCOC(CC(=O)Nc2ccc([N+](=O)[O-])cc2)C1=O (configuration not stated) | i | ? | 15µM* | 11% | 13% | i
O=c1cnc2cnc(Oc3ccccc3)nc2n1C1CC1 | nt | -1% | -2% | nt | nt | nt
